GLP1R inv ag: acts as inverse agonist at human GLP-1 receptor; P43220; HEK293 GLP-1R CRE-luciferase, luminescence, 24 h; GLP-1R form is constitutively active; Potency, µM (top dose mostly 38.3 µM), inactives show top-dose activity change, negative = inhibition, hits mostly inhibitors; actives 1.6% (n = 410,000); AID 624417; note: potency is the fitted concentration of half-maximal effect; % is set by controls: 0 for no effect and ±100 for the full control effect; nearly all actives have a fitted effect of over 55% in size
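Readout was luciferase luminescence, measured 12 min after detection reagent at room temperature. Beforehand, GLP-1R reporter HEK293 cells had sat 12 h, then received compounds for 24 hr at 37 deg C.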
D3 antag: blocks the human D3 dopamine receptor; P35462; D3R cells, DiscoveRx beta-arrestin luminescence, antagonist mode; hits give low values; max response, negative = inhibition, %; actives 2.5% (n = 360,000); in the data active = max response below about -50%; inconclusive = no clear call, values can overlap the other calls; note: % is set by controls: 0 for no effect and ±100 for the full control effect
Target sequence (P35462 whole entry, looked up): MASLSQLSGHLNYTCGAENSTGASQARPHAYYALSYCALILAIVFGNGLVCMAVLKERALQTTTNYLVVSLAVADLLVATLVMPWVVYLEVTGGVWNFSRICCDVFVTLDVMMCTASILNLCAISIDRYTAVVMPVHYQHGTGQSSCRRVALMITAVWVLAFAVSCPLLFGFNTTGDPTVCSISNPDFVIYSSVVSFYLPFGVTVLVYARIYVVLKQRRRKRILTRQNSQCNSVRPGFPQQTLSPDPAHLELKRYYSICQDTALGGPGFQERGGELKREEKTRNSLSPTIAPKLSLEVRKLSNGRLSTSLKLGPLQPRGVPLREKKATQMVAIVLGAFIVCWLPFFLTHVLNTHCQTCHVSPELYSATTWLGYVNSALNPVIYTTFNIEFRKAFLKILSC
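Cells plated overnight at 1500 cells/well, then exposed to library compounds with dopamine controls for 90 minutes at 37 degrees C. DiscoveRx reagent added for 30–60 minutes at room temperature; luminescence read, quantitative HTS format.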
DRD3 agonist: D3 dopamine receptor (human) agonism. P35462. D3R DiscoveRx beta-arrestin cells, luminescence, 90 min. max activation, %. actives 0.58% (n = 410,000); in the data active = max activation above about 30%; note: 0% is about no effect
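Agonist mode: compounds and dopamine controls were applied to plated cells for 90 min at 37 degrees C after an overnight attachment at 1500 cells/well. Luminescent read-out followed 30 - 60 minutes at room temperature with DiscoveRx detection reagent.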
GLP1R ag: agonists of human GLP-1 receptor. Potency, µM (series often up to 45.6 µM), without a hit: top-dose activation, hits mostly activators. actives 0.007% (n = 380,000). P43220. AID 624172. HEK293 GLP-1R CRE-luciferase, luminescence, 4-6 h; cells express a hypersensitive GLP-1R form; note: potency is the fitted concentration of half-maximal effect; % of control where 0% means no effect
An asterisk follows results filed as active; ? = inconclusive; · = no result given; [ ] = remark or other dose. Shown are actives, neighbours in structure and some others; about 4.3% of the full set was active somewhere. Unless noted, calls come from the whole dose curve; as a rule, active = well fitted curve in the direction sought with a large enough effect; inconclusive = small, poorly fitted or top-dose-only effect, or another doubt; inactive = no such curve, though single readings can be large; an effect the other way counts as inactive or inconclusive.

SMILES | GLP1R inv ag | D3 antag | DRD3 agonist | GLP1R ag
COc1ccc(C2c3c(ncn(CCCO)c3=N)Oc3ccc4ccccc4c32)cc1 (configuration not stated) | ? | 9 | -2 | 19%
COc1cc(/C=N/NC(=O)c2cc(-c3ccc4c(c3)OCO4)n[nH]2)ccc1O | 8% | 38 | 61* | 23%
CN(CCO)c1cc(NCCCN2CCC(Cc3ccccc3)CC2)c2nonc2c1[N+](=O)[O-] | 1%[0.307 µM] | -75* | -12 | -14%
CCOC(=O)c1[nH]c2ccccc2c1NC(=S)Nc1cccc(C)c1 | -4% | -53* | -9 | -1%
COc1cccc(-c2cc(C(=O)Nc3cccnc3)c3ccccc3n2)c1 | ? | 7 | -2 | 1%
CC(=O)Nc1cc(C(=O)N2CCCC2)ccc1Sc1ccc(Cl)cc1 | 0% | 58 | 63* | 0%
NC(=S)NN=C1CCCCCCCCC1 | 2.8µM* | ? | -30 | 12%
COc1ccc(C(=O)Nc2nnc(S(=O)(=O)N3CCCc4ccccc43)s2)cc1 | 3% | · | -7 | ·
CCCNC(=O)Cn1c(=O)c2cccn2c2cccnc21 | -27% | · | 0 | ·
Cc1ccc(CN2CCN(CCC(C)C)C(CCO)C2)s1 (configuration not stated) | -15% | ? | -28 | 10%
Cc1ccc(NS(=O)(=O)c2cc(NC(=O)c3ccc4c(c3)NC(=O)CS4)ccc2Cl)c(C)c1 | 2.5µM* | -18 | -4 | -3%
CCOc1cc(C2C(C(=O)c3ccccc3)=C(C(=O)OC)Nc3nnnn32)ccc1O (configuration not stated) | -1% | -55* | 1 | -5%
O=c1cc2c(nn1Cc1ccc(Cl)cc1Cl)-c1ccccc1CC2 | ? | -6 | 0 | 28%
Cc1c(C(=O)NCc2cccc(Cl)c2)sc2nc[nH]c(=O)c12 | 2% | · | -11 | ·
Cc1ccc(C(=O)N2CCN(Cc3ccc4c(c3)OCO4)CC2)cc1C | ? | -62* | -25 | 4%
COc1ccc(NC(=O)C2C(c3ccccc3)C2(Cl)Cl)cc1 (configuration not stated) | 10µM* | -1 | -13 | -3%
CN(C)CCCN(C(=O)c1cccs1)c1nc2ccc(F)cc2s1 | -7% | · | -19 | ·
O=C(CCCCn1c(=O)c2ccccc2n(CC(=O)NC2CCCC2)c1=O)NC1CCCC1 | 3% | -16 | -1 | -12%
Cc1ccc(CN2CCN(Cc3cccc(-n4cccn4)c3)CC2CCO)cc1 (configuration not stated) | ? | -53* | -16 | 18%
CCOC(=O)c1ccc(NC(=O)C2(c3ccc(OC)cc3)CCCC2)cc1 | 5µM* | 46 | 1 | 2%
CC1CCc2onc(C(=O)N3CCN(c4ccc(Cl)cc4)CC3)c2C1 (configuration not stated) | -4% | · | -9 | ·
CCN1C(=O)/C(=C/N(C(C)=O)c2ccccc2)N(c2ccccc2)C1=S | ? | -81* | -5 | -5%
O=C(NCCc1ccccc1)c1ccc2c(c1)CCN2S(=O)(=O)c1ccc(Br)cc1 | 0% | · | -7 | ·
CNC(=S)Nc1cccc(-c2cnc3ccccc3n2)c1 | 115% | -74* | -12 | 29%
Fc1ccc(OCCOCCN2CCCC2)cc1 | 16% | -3 | -12 | 3%
Cc1ccccc1Cc1c(C)nc2c(C(=O)N3CCN(Cc4ccc5c(c4)OCO5)CC3)cnn2c1C | 0% | -60* | -4 | -10%
CCCCCOc1ccc(Br)cc1/C(C)=N/NC1=NCCN1 | 2.2µM* | ? | -7 | 1%
CSc1ccc(S(=O)(=O)N2c3ccccc3CC2C)cc1 (configuration not stated) | 5µM* | -22 | -3 | -4%
Cc1ccc(S(=O)(=O)N(C)CC(=O)N2CCN(Cc3ccc4c(c3)OCO4)CC2)cc1 | ? | -10 | -22 | 6%

Screening results as filed in PubChem BioAssay.
